In the library only some 2.4% were active in any assay of this set; here they are far more common.
D2 PAM-1 – HTS Assay for Positive Allosteric Modulators of the Human D2 Dopamine Receptor: Primary Screen for Potentiators. D(2) dopamine receptor (Homo sapiens), P14416. HEK293 T-REx D2, calcium flux, EC20 dopamine potentiation. potentiation, % at 10 µM. actives 0.34% (n = 340,000). AID 485347, 2010;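 active = potentiation over 3 SD above the plate norm, cut at about 30% in these data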; note: 0% is about no effect
Target sequence (P14416 whole entry, looked up): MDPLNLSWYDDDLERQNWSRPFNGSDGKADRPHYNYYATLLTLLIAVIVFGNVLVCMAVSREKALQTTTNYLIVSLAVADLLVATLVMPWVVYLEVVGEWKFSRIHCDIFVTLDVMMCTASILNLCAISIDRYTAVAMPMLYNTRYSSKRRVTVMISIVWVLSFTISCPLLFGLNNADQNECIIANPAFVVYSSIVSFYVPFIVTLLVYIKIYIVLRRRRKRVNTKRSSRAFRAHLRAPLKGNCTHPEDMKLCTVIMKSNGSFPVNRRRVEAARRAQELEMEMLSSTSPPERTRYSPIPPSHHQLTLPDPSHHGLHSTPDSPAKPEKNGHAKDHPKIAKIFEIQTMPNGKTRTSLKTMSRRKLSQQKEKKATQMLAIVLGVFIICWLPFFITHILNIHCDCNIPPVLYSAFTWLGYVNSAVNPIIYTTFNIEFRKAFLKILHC
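Potentiation of an EC20 dopamine calcium response is measured in a force-coupled, tetracycline-inducible Hek293 Trex D2 line. Compound-only kinetic reads over 180 s flag agonists before dopamine addition.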
D2 ag-1 – HTS Assay for Allosteric Agonists of the Human D2 Dopamine Receptor: Primary Screen for Agonists. HEK293 T-REx D2 cells, calcium flux agonist mode. activation, % at 2 µM. actives 0.53% (n = 340,000);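 active = activation over 3 SD above normal in the single-dose calcium agonist read, cut at about 30% in these data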; note: 0% is about no effect
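Agonism scored from kinetic calcium signal (1 read/sec, 180 s) following compound pin transfer, after a 10 s baseline. Cells: HEK293 Trex line expressing inducible D2 receptor coupled to calcium, dye-loaded after overnight culture at 30 C.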
D2 ag-2 – Beta-Arrestin HTS for Positive Allosteric Modulators of the Human D2 Dopamine Receptor: Agonists; D(2) dopamine receptor (Homo sapiens), P14416; DiscoveRx PathHunter D2 beta-arrestin, luminescence, 90 min; 100% = 57 uM dopamine signal; activation, % (test concentration not listed); actives 0.084% (n = 360,000); AID 624465, 2012; in the data active = activation above about 40%; inconclusive = between about 15% and that limit
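DiscoveRx PathHunter D2 beta-arrestin cells (2,100/well) attached overnight, then compound-stimulated 90 min at 37 C in HBSS/10 mM HEPES/0.1% Tween-20 buffer; beta-galactosidase complementation read by luminescence after 1 h at ambient temperature. Dopamine 57 uM final (EC100) as control.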
D2 antag – HTS Assay for Allosteric Antagonists of the Human D2 Dopamine Receptor: Primary Screen for Antagonists; D(2) dopamine receptor (Homo sapiens), P14416; HEK293 TREx D2 cells, calcium flux, dopamine EC80; inhibition, % at 10 µM; actives 2% (n = 340,000); in the data active = inhibition above about 30%; inactive = below that, where a call was filed; note: 0% is about no effect
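Measurement of antagonist activity uses fluorescent calcium dye in inducible HEK293 T-REx D2 cells: 10 s baseline, compound addition with 180 s read, EC80 dopamine addition with a further 180 s read.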
D2 PAM-2 – Beta-Arrestin HTS for Positive Allosteric Modulators of the Human D2 Dopamine Receptor: Potentiators; potentiation, % (no concentration beside the values); DiscoveRx D2 beta-arrestin cells, luminescence, 90 min; 100% = 57 uM dopamine signal; actives 0.23% (n = 360,000); D(2) dopamine receptor (Homo sapiens), P14416; in the data active = potentiation above about 50%; inconclusive = mostly about 30% to 49%
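D2 cells co-treated with compound plus 50 nM dopamine (EC20) for 90 min at 37 deg C to detect potentiation. Beta-arrestin recruitment was read as enzyme-fragment luminescence after 1 h at ambient temperature. Full response was set by 57 uM dopamine.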
Numbers without * were called inactive; ? = inconclusive; nt = no result shown.

SMILES	D2 PAM-1	D2 ag-1	D2 ag-2	D2 antag	D2 PAM-2
COc1cc(C(=O)N/N=C(\C)Cc2ccccc2)cc(OC)c1OC	nt	nt	1	nt	-7
COc1ccccc1-c1cc(C(=O)NC(C)c2ccccc2)no1 (stereo unspecified)	-26	1	-1	61*	-16
Cc1[nH]oc(=O)c1N=Nc1ccccc1	4	0	15	-7	57*
O=C(c1ccc(F)cc1)C1CCN(CCn2c(=O)[nH]c3ccccc3c2=O)CC1	-21	1	-5	58*	-37
COc1cccc(/C=C/C(=O)Nc2ccc3c(c2)OCCO3)c1OC	-23	1	0	69*	-32
CC(C)NC(=O)CN1C(=O)CCn2nc(-c3cn(C)c4ccccc34)cc21	-5	nt	nt	nt	nt
CCOC(=O)c1c(-c2cccc([N+](=O)[O-])c2)csc1NC(=O)C1CCCCC1	-7	0	7	1	?
CC1=C(c2ccc(C)cc2)S(=O)(=O)N(Cc2ccc(C(=O)Nc3ccc(C)c(F)c3)cc2)C1=O	-18	-1	nt	nt	nt
COc1ccc2c(c1)c1c(c(=O)n(-c3ccc(C)cc3)c(=O)n1CC(=O)N1CCCC1)n2C	5	1	nt	nt	nt
COc1ccc(C(=O)NNC(=O)C(=O)Nc2ccc(C)cc2)cc1	nt	-3	-8	9	-8
Cc1cc(-c2nn(-c3ccccc3F)cc2CN2CCC(C(N)=O)CC2)c(C)s1	-19	0	-3	-1	-27
C=CCOC(=O)C1=C(C)OC(N)=C(C#N)C1c1c(C)nn(-c2ccccc2)c1Cl (stereo unspecified)	-10	0	0	44*	-14
C=CCn1c(SCn2nnc3ccccc3c2=O)nnc1-c1ccc(Br)cc1	36*	-2	-1	-10	-6
CCCC[n+]1ccn(-c2nc3c([N+](=O)[O-])cccc3n2C)c1	-8	0	-7	34*	-69
COCCn1c(CN2CCN(c3cccc(Cl)c3)CC2)nc2c1c(=O)n(C)c(=O)n2C	-6	1	0	3	-8
O=C(O)c1nn(CCOc2c(Cl)cccc2Cl)c(=O)c2ccccc12	45*	-1	3	4	-2
O=C(NC1CC(=O)N(c2ccc(Cl)cc2)C1)C(=O)c1c[nH]c2ccccc12 (stereo unspecified)	9	20	nt	nt	nt
O=C(CCCc1ccccc1)Nc1ccnn1C1CCN(Cc2ccccc2)CC1	-34	1	-6	41*	-30
O=C1/C(=C\c2ccco2)SC(=S)N1c1ccccc1	0	-1	3	47*	-6
COc1ccccc1N=Cc1nc(-c2ccccc2)oc1OC(C)=O	-9	0	-1	50*	5
CCOC(=O)Cn1c(C)c(Br)c(=O)c2cccc(C)c21	-11	0	-3	31*	-27
C[C@H](CS)C(=O)N1CCC[C@H]1C(=O)O	13	1	2	30*	-6
O=C(NCc1cccs1)C1CCCN1C(=O)Nc1ccccc1 (stereo unspecified)	-9	1	0	5	-14
C[C@H](NC(=O)c1ccccc1)C(=O)N1CCN(c2ccccc2)CC1	-3	0	1	30*	-3
CCc1ccc(NC(=O)Cn2cc(S(=O)(=O)c3ccc(F)cc3)c(=O)c3cc(OC)ccc32)cc1	-22	nt	nt	nt	nt
SMILES	D2 PAM-1	D2 ag-1	D2 ag-2	D2 antag	D2 PAM-2
CC(C)[C@@H](C(=O)OCC(=O)Nc1ccc2c(c1)OCO2)N1C(=O)c2ccccc2C1=O	1	-1	1	46*	-15
Cn1c2ccccc2c(=O)c2c(=O)n(Cc3ccco3)c(-c3ccc(F)cc3)nc21	9	-1	-4	-7	-7
CC1CCN(CCCCOc2ccccc2[N+](=O)[O-])CC1	-26	1	0	80*	-28
COc1ccccc1Nc1nc(-c2sc(N)nc2C)cs1	8	0	1	38*	-17
CCC1COCCS(=O)(=O)N1Cc1cccc(Cl)c1 (stereo unspecified)	4	0	-2	47*	-5
Cc1ccc(NC(=O)c2c(C)cc(C)nc2SCC(=O)Nc2ccc(Br)cc2)cc1	-23	4	nt	nt	nt
Cc1ccc(-n2c(SCC(=O)Nc3c(C)cccc3C)nc(O)c(C)c2=O)cc1	10	0	nt	nt	nt
O=C(Nc1ccc(-c2cn3cccnc3n2)cc1)c1ccccc1F	-8	1	nt	nt	nt
Cc1ccc(CN2C3CCCC2CC(NC(=O)c2ccc(F)cc2)C3)cc1 (stereo unspecified)	-21	0	-2	92*	-18
CCOc1ccc(CCNC(=O)CSCc2nc(-c3cccc(C)c3)oc2C)cc1OCC	6	-1	nt	nt	nt
Cc1ccc(C)c(N2CCN(S(=O)(=O)c3ccc(-c4cc(C(F)(F)F)on4)s3)CC2)c1	-1	nt	nt	nt	nt
COc1ccc(CC(=O)NCC(c2ccc(N(C)C)cc2)N2CCOCC2)cc1OC (stereo unspecified)	-4	0	nt	nt	nt
CC(C)Cn1c(=O)c2sccc2n2c(CCCC(=O)NCCc3ccc(Cl)cc3)nnc12	-5	-1	nt	nt	nt
N#Cc1c(F)cccc1N1CCN(Cc2ccc3c(c2)OCO3)CC1	-35	7	-4	85*	-19
O=S(=O)(c1ccc(Cl)cc1)N1CCN(c2ncccn2)CC1	4	1	-10	-25	-3
CCc1cccc(NC(=O)Cn2c(=O)n(Cc3ccccc3)c(=O)c3c2c2cc(OC)ccc2n3C)c1	-2	1	nt	nt	nt
O=C(Oc1cccc(Oc2ccccc2)c1)N1CCOCC1	7	-1	0	41*	-5
COc1ccc(NC(=O)CC2C(=O)N(c3ccc(F)cc3)C(=S)N2NC(=O)c2ccc(Cl)cc2)cc1 (stereo unspecified)	-8	-1	-7	37*	-4
COc1ccc(CNC(=O)CCc2c(C)nn(-c3ccc(N4CCCC4)nn3)c2C)c(OC)c1	nt	-1	nt	nt	nt
CCCCCCCC(=O)Oc1ccc(C(=O)Nc2cc(C)on2)cc1	-9	-1	0	37*	0
